Bioassay records: PubChem BioAssay, National Center for Advancing Translational Sciences (NCATS)
The list is not random: actives were taken first. Their share in the collection is about 2.4%.
Tb PFK inh – qHTS Assay to Find Inhibitors of T. brucei phosphofructokinase | AID 485367, 2010 | hit rate 0.17% among 330,000 | T. brucei PFK, ADP-Glo luminescence | Potency, µM (series often up to 57.5 µM), inactives show top-dose activity, negative = inhibition, actives largely listed as inhibitors | ATP-dependent 6-phosphofructokinase (Trypanosoma brucei brucei), O15648;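 further: 0% = uninhibited 1x PFK enzyme wells and -100% = no-enzyme wells; nearly all actives have a fitted effect of over 60% in size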
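1.25 nM PFK with 0.5 mM F6P and 0.1 mM ATP in 0.1 M TEA pH 8.0, 5 mM MgCl2, incubated 45 min at room temperature; ADP measured by ADP-Glo luminescence; compounds titrated up to 57 uM.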
ELG1 repair inh – qHTS screen for small molecules that inhibit ELG1-dependent DNA repair in human embryonic kidney (HEK293T) cells expressing luciferase-tagged ELG1 | HEK293T ELG1-luciferase reporter, luminescence, 16 h; DNA damage induced by 5-fluorouridine | Potency, µM (highest dose often 46.1 µM), inactives show top-dose activity change, negative = inhibition, hits mostly inhibitors | hit rate 2.3% among 330,000; further: on the % scale 0 is the no-effect control and ±100 the full control effect; nearly all actives have a fitted effect of over 55% in size
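Overnight (16 hr) co-exposure of 2,000 cells/well to 5-fluorouridine and compound at 37 °C preceded detection. Luciferase was quantified via ONE-Glo luminescence; loss of signal denotes inhibition.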
Rango dissoc inh – qHTS Assay for Inhibitors of RanGTP induced Rango (Ran-regulated importin-beta cargo) - Importin beta complex dissociation | Biochemical FRET Rango-importin beta, RanGTP-induced dissociation | Potency, µM (series often up to 46.1 µM), inactives show top-dose activity change, negative = inhibition | hit rate 0.071% among 340,000 | AID 540253, 2011; calls by dose curve; further: % of control where 0% means no effect; nearly all actives have a fitted effect of over 45% in size
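Compounds preincubate 5 min with complex of recombinant Rango and importin beta in PBS with 1 mM DTT. Ran (0.6 uM) loaded with 2 mM GTP plus 0.2 uM RCC1 starts dissociation; FRET is recorded 45 min later.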
PKM2 activator – qHTS Assay for Activators of Human Muscle isoform 2 Pyruvate Kinase. Pyruvate kinase PKM (Homo sapiens), P14618. purified PKM2, Kinase-Glo ATP luminescence, activation; response scale: 0% is enzyme alone, no compound. Potency, µM (top dose mostly 57.5 µM), without a hit: top-dose activation, usual class: activators. hit rate 0.34% among 260,000. AID 1631, 2009; further: on the % scale 0 is the no-effect control and ±100 the full control effect; nearly all actives have a fitted effect of over 55% in size
Target sequence (P14618 whole entry, looked up, canonical isoform): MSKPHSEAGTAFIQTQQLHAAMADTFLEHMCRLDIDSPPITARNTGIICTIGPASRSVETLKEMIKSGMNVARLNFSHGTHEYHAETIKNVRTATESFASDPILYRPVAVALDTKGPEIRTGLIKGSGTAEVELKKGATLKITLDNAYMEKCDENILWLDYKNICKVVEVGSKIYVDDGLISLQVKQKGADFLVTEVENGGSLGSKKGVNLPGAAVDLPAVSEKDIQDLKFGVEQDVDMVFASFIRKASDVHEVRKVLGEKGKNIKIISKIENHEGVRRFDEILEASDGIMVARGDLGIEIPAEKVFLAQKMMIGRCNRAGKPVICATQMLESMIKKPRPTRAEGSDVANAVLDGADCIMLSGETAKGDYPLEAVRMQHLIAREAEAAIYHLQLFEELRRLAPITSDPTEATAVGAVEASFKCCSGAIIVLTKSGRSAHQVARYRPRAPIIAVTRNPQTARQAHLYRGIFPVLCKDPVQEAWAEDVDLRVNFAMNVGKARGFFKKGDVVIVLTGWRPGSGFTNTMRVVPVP
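ATP formation by purified human PK-M2, quantified via coupled luciferase luminescence after 1 h at room temperature with 0.1 mM ADP and 0.5 mM PEP final.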
Tb PGK inh – qHTS Assay to Find Inhibitors of Phosphoglycerate Kinase; PGK/GAPDH coupled, Kinase-Glo luminescence, 60 min; Potency, µM (titrated, usually from 57.5 µM), inactives show at the highest dose activity change, negative = inhibition, actives largely listed as inhibitors; hit rate 0.043% among 380,000; AID 602233, 2012; further: on the % scale 0 is the no-effect control and ±100 the full control effect; nearly all actives have a fitted effect of over 60% in size
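Recombinant glycosomal PGK reaction used 1,3-bisphosphoglycerate generated in-well by GAPDH (100nM final) in 100mM TEA pH 7.6, 5mM MgCl2, 0.01% Tween-20. After 60 minutes at room temperature, ATP was read by Kinase-Glo Plus luminescence end-point.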
Rango-impB inh – qHTS Assay for Inhibitors of Rango (Ran-regulated importin-beta cargo) - Importin beta complex formation | Importin subunit beta-1 (Homo sapiens), Q14974 | hit rate 0.031% among 340,000 | Potency, µM (series often up to 92.2 µM), without a hit: top-dose inhibition of complex formation | Rango CFP/YFP FRET sensor + importin beta, 45 min; calls by dose curve;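 further: 0% = DMSO wells and 100% = buffer wells lacking importin beta; nearly all actives have a fitted effect of over 15% in size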
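FRET biosensor Rango (snurportin 1 IBB between N-terminal EYFP and C-terminal Cerulean), 50 nM in PBS/1 mM DTT/0.02% Tween-20/0.1% BSA, preincubated 5 min RT with compound; 0.125 microM importin beta added, 45 min RT, CFP/YFP FRET ratio read.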
Starred values were filed as active, the others as inactive; [ ] = dose if it differs, or a comment. Unless noted, the call rests on the fitted dose curve; in most records, active means well fitted curve in the direction sought with a large enough effect; inconclusive means small, poorly fitted or top-dose-only effect, or another doubt; inactive means no such curve, though single readings can be large; an effect the other way counts as inactive or inconclusive. Potency means the concentration at half of the fitted maximal effect.

What do the screens show for `O=C(C1=C[C@@H](c2csc3ccccc23)C[C@@H](OCc2ccc(CO)cc2)O1)N1CCN(Cc2ccc3c(c2)OCO3)CC1`?
Tb PFK inh: 0.4%; ELG1 repair inh: 9.2µM*; Rango dissoc inh: -17.2%; PKM2 activator: -2.2%; Tb PGK inh: -9.0%; Rango-impB inh: -2.5%

Results for CCc1ccc(-n2c(CCC(=O)O)ccc2-c2ccc(F)cc2)cc1 ?
Tb PGK inh: -7.2%

What do the screens show for `COc1ccccc1-c1cc(C(=O)N/N=C/c2ccc(C)s2)c2ccccc2n1`?
Tb PFK inh: -1.2%; ELG1 repair inh: 7.31µM*; Rango dissoc inh: 6.0%; PKM2 activator: -2.2%; Tb PGK inh: -6.7%; Rango-impB inh: 0.0%

Results for CC(=O)c1c(C)oc2ccc(N(C(C)=O)S(=O)(=O)c3cccc4cccnc34)cc12 ?
Tb PFK inh: 0.0%; ELG1 repair inh: 5.8µM*; Rango dissoc inh: 1.3%; PKM2 activator: inconclusive; Tb PGK inh: inactive; Rango-impB inh: 0.8%

What do the screens show for `Cc1ccc(C)c(N(CC(=O)Nc2ccccc2C(=O)NCc2ccco2)S(=O)(=O)c2ccccc2)c1`?
Tb PFK inh: 2.5%; ELG1 repair inh: 23.1µM*; Rango dissoc inh: 15.3%; PKM2 activator: 4.4%; Tb PGK inh: -1.4%; Rango-impB inh: -1.9%

Results for O=C(CCCNS(=O)(=O)c1cccs1)N1CCN(c2cccc(Cl)c2)CC1 ?
Tb PFK inh: inconclusive; ELG1 repair inh: 23.1µM*; Rango dissoc inh: -23.9%; PKM2 activator: -3.4%; Tb PGK inh: -6.8%; Rango-impB inh: 2.3%

Results for COc1ccc(OC)c(NC(=O)COC(=O)c2c3c(nc4ccccc24)CCCC3)c1 ?
Tb PFK inh: -0.5%; ELG1 repair inh: 11.6µM*; Rango dissoc inh: 0.4%; PKM2 activator: 3.4%; Tb PGK inh: inactive; Rango-impB inh: -2.8%

Results for Fc1cnc(N/N=C/c2ccc(-c3ccc(Br)cc3)o2)nc1N1CCOCC1 ?
Tb PFK inh: 2.6%; ELG1 repair inh: 11.6µM*; Rango dissoc inh: 30.0%; PKM2 activator: 3.8%; Tb PGK inh: -8.8%; Rango-impB inh: -1.4%

Results for COc1ccccc1NC(=O)CCNS(=O)(=O)c1ccc2c(c1)CC(C)N2C(=O)C1CC1 (stereo not given) ?
Tb PFK inh: 0.4%; ELG1 repair inh: 1.4%; Rango dissoc inh: 2.0%; Tb PGK inh: 2.4%; Rango-impB inh: -3.2%

Results for COc1cccc(-c2csc3ncnc(Sc4nnnn4C)c23)c1 ?
Tb PFK inh: 0.0%; ELG1 repair inh: inconclusive; Rango dissoc inh: 16.6%; Tb PGK inh: -4.4%; Rango-impB inh: -0.4%

Results for C(=NNc1nnn(Cc2ccccc2)n1)c1ccccc1 ?
Tb PGK inh: inactive

How did CCOC(=O)[C@@H]1[C@H]2COc3cc(OC)ccc3[C@H]2N2C(=O)N(c3ccc(C(F)(F)F)cc3)C(=O)[C@]12C do in these assays?
Tb PFK inh: 1.0%; ELG1 repair inh: 23.1µM*; Rango dissoc inh: 15.7%; Tb PGK inh: 2.7%; Rango-impB inh: 1.4%

What do the screens show for `CC(C)N=C(NS(=O)(=O)c1ccccc1)C(Cl)(Cl)Cl`?
Tb PFK inh: 0.7%; ELG1 repair inh: 5.17µM*; Rango dissoc inh: -4.6%; PKM2 activator: 0.5%; Tb PGK inh: -0.8%; Rango-impB inh: 2.8%

How did COCCCN1C(=O)c2oc3ccccc3c(=O)c2C12C(=O)N(C)c1ccccc12 (stereo not given) do in these assays?
Tb PGK inh: -8.2%

What do the screens show for `CCC(Cc1ccccc1)OC(=O)c1ccccc1C(=O)O` (stereo not given)?
Rango dissoc inh: -8.8%; Tb PGK inh: -2.0%; Rango-impB inh: 0.0%

What do the screens show for `O=C(Nc1cccc(-c2nnc(-c3ccco3)o2)c1)c1ccccc1`?
Tb PFK inh: 4.2%; ELG1 repair inh: -25.8%; Rango dissoc inh: -10.2%; PKM2 activator: -11.0%; Tb PGK inh: 9.1%; Rango-impB inh: 1.6%

What do the screens show for `Cc1nn(CC(=O)Nc2ccc(OC(F)(F)F)cc2)c(=O)c2c(C)n(-c3ccc(Cl)cc3)nc12`?
Tb PGK inh: -9.2%

How did CCOc1cc(/C=N/NC(=O)c2ccccc2OCc2ccc(F)cc2)ccc1O do in these assays?
Tb PFK inh: 0.5%; ELG1 repair inh: 5.8µM*; Rango dissoc inh: 4.3%; Tb PGK inh: 2.4%; Rango-impB inh: -3.8%

Results for CCN1C(=O)[C@H]2[C@@H](c3ccc(C(F)(F)F)cc3)N[C@]3(CCCN(Cc4ccc(F)cc4)C3=O)[C@H]2C1=O ?
Tb PGK inh: -0.1%

Results for CCOc1ccc(-c2cc(CCCC(=O)NCCc3cc(OC)c(OC)c(OC)c3)no2)cc1 ?
Tb PGK inh: -11.3%

What do the screens show for `COCCCN(C(=O)CCOc1ccccc1C)c1c(N)n(Cc2ccccc2)c(=O)[nH]c1=O`?
Tb PFK inh: 6.3%; ELG1 repair inh: -5.8%; Rango dissoc inh: 3.5%; Tb PGK inh: -5.1%; Rango-impB inh: 0.8%

How did CC1OC(Oc2c(-c3cc(O)c(O)c(O)c3)oc3cc(O)cc(O)c3c2=O)C(O)C(O)C1O (stereo not given) do in these assays?
Tb PFK inh: -13.4%; ELG1 repair inh: -11.7%; Rango dissoc inh: 2.8%; PKM2 activator: 23.0%; Tb PGK inh: inconclusive; Rango-impB inh: 0.4%

How did O=C(CCn1cccn1)Nc1ccc2c(c1)OCO2 do in these assays?
Tb PFK inh: 27.4%; ELG1 repair inh: inconclusive; Rango dissoc inh: 13.6%; Tb PGK inh: -9.1%; Rango-impB inh: -2.1%

How did CC1CCCCC1NC(=O)COC(=O)c1c2c(nc3ccccc13)/C(=C\c1ccco1)CC2 (stereo not given) do in these assays?
Rango dissoc inh: 2.31µM*; Tb PGK inh: -18.5%; Rango-impB inh: inconclusive
